About 7,900 targets were measured; listed, in parts, are those with a hit and a random draw of the rest. About 0.6% of all pairs of compound and target were hits.
Experiments:
Assay in all cases: log2 fold change, soluble protein after heating vs DMSO (PISA); higher = thermal stabilisation; K562 cells, 10 uM, 30 min; active = over 0.2 and 3.5 SD of the protein, either way, in both replicates (recomputed)
[1] = compound: CC[C@@H]1C(=O)N(C)c2cnc(Nc3ccc(C(=O)NC4CCN(C)CC4)cc3OC)nc2N1C1CCCC1
Summary of the method: (§1)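 K562 cells (2×10^6 cells/mL) were treated with 10 μM compound for 30 min, and aliquots were heated for 3 min over 48°C-58°C. Pooled aliquots were extracted in PBS with 0.5% NP-40 at 4°C, and the supernatant after 21,000xg for 90 min was measured by TMTpro 16plex LC-MS/MS with channel sums equalised. Reported thermal stability, relative to control samples and from duplicates, is a log2 fold change.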

[2] = compound: CC[C@@H]1C(=O)N(C)c2cnc(Nc3ccc(C(=O)N[C@H]4CC[C@H](N5CCN(CC6CC6)CC5)CC4)cc3OC)nc2N1C(C)C [volasertib]
Summary of the method: as §1

[3] = compound: CC[C@H](C)N1C=C(C2=C(C=C(C=C21)C3=CN=C(C=C3)N4CCNCC4)C(=O)NCC5=C(C=C(NC5=O)C)C)C
Summary of the method: as §1

[4] = compound: CC[C@H](C)[C@@H](C(=O)N[C@@H]([C@@H](C)O)C(=O)N[C@@H](CC(C)C)C(=O)[C@]1(CO1)C)NC(=O)[C@H]([C@@H](C)CC)N(C)C(=O)C [epoxomicin]
Summary of the method: as §1

[5] = compound: CCn1c(C(=O)N(C2CC2)C2CC2)cc2c3c(ncn3C)c(Nc3cc(C)n(C)n3)nc21
Summary of the method: as §1

[6] = compound: CCn1cc(-c2ccnc3[nH]c(-c4cccc(CN(C)C)c4)cc23)c(-c2ccc(NC(=O)N(C)C)cc2)n1
Summary of the method: as §1

[7] = compound: CN(C)CC(=O)Nc1ccc2[nH]c(=O)c3ccccc3c2c1
Summary of the method: as §1

[8] = compound: CN(CCOC1=CC=C(C=C1)C[C@H]2C(=O)NC(=O)S2)C3=CC=CC=N3 (racemic) [rosiglitazone]
Summary of the method: as §1

[9] = compound: CN1C2=C(C3=C1C(=O)N(N=C3)CC4=CC(=CC=C4)N)SC(=C2)S(=O)C
Summary of the method: as §1

[10] = compound: CN1CCC(CNc2ccc3ncc(-c4cccc(OC(F)(F)F)c4)n3n2)CC1
Summary of the method: as §1

[11] = compound: CN1CCN(CCOc2cc(OC3CCOCC3)c3c(Nc4c(Cl)ccc5c4OCO5)ncnc3c2)CC1 [saracatinib]
Summary of the method: as §1

[12] = compound: CN1CCN(c2nc(C3=C(c4c[nH]c5ccccc45)C(=O)NC3=O)c3ccccc3n2)CC1 [sotrastaurin]
Summary of the method: as §1

[13] = compound: CN1CC[C@H](c2c(O)cc(O)c3c(=O)cc(-c4ccccc4Cl)oc23)[C@H](O)C1 [alvocidib]
Summary of the method: as §1

[14] = compound: CN1CCc2c(c3ccccc3n2Cc2ccc(C(=O)NO)cc2)C1 [Tubastatin A]
Summary of the method: as §1

[15] = compound: CNC(=O)C1=CC=CC=C1NC2=NC(=NC=C2Cl)NC3=C(C=C(C=C3)N4CCOCC4)OC
Summary of the method: as §1

[16] = compound: CNC(=O)c1ccc(Nc2ncc(C(F)(F)F)c(NCc3nccnc3N(C)S(C)(=O)=O)n2)cc1 [defactinib]
Summary of the method: as §1

[17] = compound: CNCc1ccc(-c2[nH]c3cc(F)cc4c3c2CCNC4=O)cc1 [rucaparib]
Summary of the method: as §1

[18] = compound: CNc1nc(-c2ccc3c(N)n[nH]c3c2)cc(N2C[C@@H](C(=O)NC3CCCCC3)CC[C@H]2C)n1
Summary of the method: as §1

[19] = compound: COC(=O)N[C@@H](C)CNc1nccc(-c2cn(C(C)C)nc2-c2cc(Cl)cc(NS(C)(=O)=O)c2F)n1 [encorafenib]
Summary of the method: as §1

[20] = compound: COC(=O)[C@H](CCSC)NC(=O)C1=C(C=C(C=C1)NC[C@H](CS)N)C2=CC=CC=C2
Summary of the method: as §1

Measured: log2 fold change

WASHC2A (UniProt Q641Q2)
Chain of UniProt Q641Q2 (Q641Q2 whole entry, looked up): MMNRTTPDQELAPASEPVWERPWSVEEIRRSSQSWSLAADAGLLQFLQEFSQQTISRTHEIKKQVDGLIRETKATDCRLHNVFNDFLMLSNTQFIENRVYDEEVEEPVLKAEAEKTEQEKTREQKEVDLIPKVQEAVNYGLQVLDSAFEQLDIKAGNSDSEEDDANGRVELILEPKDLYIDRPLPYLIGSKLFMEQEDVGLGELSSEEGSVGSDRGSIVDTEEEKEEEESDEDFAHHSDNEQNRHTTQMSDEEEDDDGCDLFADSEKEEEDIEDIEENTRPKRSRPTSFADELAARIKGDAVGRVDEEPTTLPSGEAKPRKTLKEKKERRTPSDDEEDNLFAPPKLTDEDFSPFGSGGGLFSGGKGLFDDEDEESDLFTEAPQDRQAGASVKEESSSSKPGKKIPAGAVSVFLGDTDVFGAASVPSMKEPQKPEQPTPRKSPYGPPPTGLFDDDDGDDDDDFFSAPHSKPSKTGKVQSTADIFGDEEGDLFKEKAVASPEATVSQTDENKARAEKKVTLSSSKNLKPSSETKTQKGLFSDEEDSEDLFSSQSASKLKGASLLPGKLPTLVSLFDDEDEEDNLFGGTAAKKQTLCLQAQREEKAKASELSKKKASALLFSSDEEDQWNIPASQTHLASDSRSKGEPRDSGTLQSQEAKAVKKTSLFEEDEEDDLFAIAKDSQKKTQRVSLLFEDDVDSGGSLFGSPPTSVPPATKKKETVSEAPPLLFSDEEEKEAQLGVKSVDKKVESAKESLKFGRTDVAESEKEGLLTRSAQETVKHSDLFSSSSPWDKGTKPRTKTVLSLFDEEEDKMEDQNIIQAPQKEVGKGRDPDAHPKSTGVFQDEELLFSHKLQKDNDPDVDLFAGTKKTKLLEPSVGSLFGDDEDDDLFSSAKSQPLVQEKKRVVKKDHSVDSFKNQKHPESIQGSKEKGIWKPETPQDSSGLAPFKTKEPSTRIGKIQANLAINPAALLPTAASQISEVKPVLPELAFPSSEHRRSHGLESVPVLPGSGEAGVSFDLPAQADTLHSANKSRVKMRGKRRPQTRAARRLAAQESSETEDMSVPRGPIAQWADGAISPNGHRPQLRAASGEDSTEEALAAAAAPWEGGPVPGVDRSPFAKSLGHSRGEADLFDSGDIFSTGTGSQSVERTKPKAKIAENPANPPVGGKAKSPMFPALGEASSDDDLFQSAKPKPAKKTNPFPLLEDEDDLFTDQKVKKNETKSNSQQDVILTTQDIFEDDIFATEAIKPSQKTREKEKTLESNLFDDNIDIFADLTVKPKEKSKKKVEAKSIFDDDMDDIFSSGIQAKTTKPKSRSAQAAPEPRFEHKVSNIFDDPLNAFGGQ
inactive: [1] -0.058 | [2] -0.15 | [3] 0.026 | [4] 0.022 | [5] 0.018 | [6] 0.052 | [7] -0.046 | [8] -0.004 | [9] 0.037 | [10] -0.18 | [11] 0.013 | [12] 0.001 | [13] 0.052 | [14] 0.016 | [15] 0.015 | [16] 0.01 | [17] 0.045 | [18] -0.039 | [19] 0.019 | [20] 0.017

TNFRSF10A (UniProt O00220)
inactive: [1] 0.046 | [2] 0.001 | [3] -0.02 | [4] -0.047 | [5] -0.037 | [6] -0.104 | [7] -0.123 | [8] -0.053 | [9] -0.02 | [10] -0.007 | [11] -0.038 | [12] -0.012 | [13] 0.02 | [14] 0.04 | [15] -0.052 | [16] 0.039 | [17] 0.017 | [18] 0.02 | [19] 0.031 | [20] 0.056

TPM2 (UniProt P07951)
Chain of UniProt P07951 (P07951 whole entry, looked up): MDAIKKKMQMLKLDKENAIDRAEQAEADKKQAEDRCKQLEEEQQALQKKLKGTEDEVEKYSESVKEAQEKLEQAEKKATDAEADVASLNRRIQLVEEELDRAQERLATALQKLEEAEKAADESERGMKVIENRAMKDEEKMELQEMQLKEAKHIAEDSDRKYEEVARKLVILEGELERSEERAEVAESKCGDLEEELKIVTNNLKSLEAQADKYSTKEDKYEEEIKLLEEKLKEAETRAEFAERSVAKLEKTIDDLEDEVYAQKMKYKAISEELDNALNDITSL
inactive: [1] -0.07 | [2] 0.173 | [3] 0.069 | [4] 0.287 | [5] 0.023 | [6] -0.04 | [7] -0.057 | [8] -0.024 | [9] -0.023 | [10] 0.118 | [11] 0.177 | [12] -0.033 | [13] -0.078 | [14] -0.012 | [15] 0.004 | [16] 0.042 | [17] -0.027 | [18] -0.026 | [19] -0.006 | [20] 0.102

VPS51 (UniProt Q9UID3)
active: [2] -0.335
inactive: [1] -0.028 | [3] -0.036 | [4] -0.015 | [5] -0.033 | [6] 0.003 | [7] 0.032 | [8] 0.016 | [9] 0.094 | [10] -0.135 | [11] -0.029 | [12] -0.097 | [13] -0.113 | [14] 0.029 | [15] -0.011 | [16] -0.056 | [17] 0.041 | [18] -0.034 | [19] 0.046 | [20] 0.002

XPO1 (UniProt O14980)
Chain of UniProt O14980 (O14980 whole entry, looked up): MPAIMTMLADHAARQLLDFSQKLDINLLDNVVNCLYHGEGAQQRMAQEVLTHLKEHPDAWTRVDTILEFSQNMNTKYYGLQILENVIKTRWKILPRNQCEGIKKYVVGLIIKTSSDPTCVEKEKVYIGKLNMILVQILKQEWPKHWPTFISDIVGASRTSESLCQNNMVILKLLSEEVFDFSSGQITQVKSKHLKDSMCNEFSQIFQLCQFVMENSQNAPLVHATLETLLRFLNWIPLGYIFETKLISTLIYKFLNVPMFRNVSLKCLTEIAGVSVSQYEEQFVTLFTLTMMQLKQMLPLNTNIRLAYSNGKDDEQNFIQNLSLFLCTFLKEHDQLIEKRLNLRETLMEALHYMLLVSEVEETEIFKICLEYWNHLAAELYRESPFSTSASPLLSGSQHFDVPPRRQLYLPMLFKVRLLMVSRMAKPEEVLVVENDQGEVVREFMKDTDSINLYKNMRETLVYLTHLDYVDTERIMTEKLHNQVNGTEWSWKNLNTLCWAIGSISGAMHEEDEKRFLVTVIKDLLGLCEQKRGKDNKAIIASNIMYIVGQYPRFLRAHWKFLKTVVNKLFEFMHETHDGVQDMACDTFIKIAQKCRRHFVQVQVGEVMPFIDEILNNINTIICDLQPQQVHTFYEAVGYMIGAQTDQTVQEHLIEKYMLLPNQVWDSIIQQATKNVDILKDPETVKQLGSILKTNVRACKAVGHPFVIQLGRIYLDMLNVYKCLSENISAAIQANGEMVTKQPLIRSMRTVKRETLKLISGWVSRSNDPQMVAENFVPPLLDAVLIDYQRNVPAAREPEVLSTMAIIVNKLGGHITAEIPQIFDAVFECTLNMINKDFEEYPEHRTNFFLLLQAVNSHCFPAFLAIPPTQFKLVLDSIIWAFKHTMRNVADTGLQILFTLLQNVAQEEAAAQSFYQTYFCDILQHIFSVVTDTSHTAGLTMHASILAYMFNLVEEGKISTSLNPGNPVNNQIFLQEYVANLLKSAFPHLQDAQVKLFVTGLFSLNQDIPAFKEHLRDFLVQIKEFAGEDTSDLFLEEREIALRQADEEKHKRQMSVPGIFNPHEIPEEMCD
inactive: [1] -0.175 | [3] 0.085 | [4] 0.023 | [5] -0.049 | [6] -0.13 | [7] 0.058 | [8] 0.077 | [9] -0.033 | [11] 0.003 | [12] -0.088 | [13] -0.096 | [14] 0.001 | [15] -0.028 | [16] -0.093 | [17] -0.012 | [18] 0.02 | [19] 0.094 | [20] -0.041
active: [2] -0.546 | [10] -0.343

U2AF1 isoform 2 (UniProt Q01081)
active: [2] -0.57
inactive: [1] -0.217 | [3] 0.051 | [4] -0.02 | [5] 0.015 | [6] -0.015 | [7] 0.071 | [8] -0.007 | [9] -0.021 | [10] -0.036 | [11] -0.027 | [12] -0.062 | [13] -0.064 | [14] 0.042 | [15] -0.104 | [16] -0.086 | [17] 0.045 | [18] -0.009 | [19] 0.041 | [20] -0.075

WARS2 (UniProt Q9UGM6)
active: [2] -0.323
inactive: [1] -0.07 | [3] 0.099 | [4] 0.016 | [5] 0.043 | [6] -0.03 | [7] 0.043 | [8] 0.074 | [9] -0.055 | [10] -0.099 | [11] -0.037 | [12] 0.014 | [13] -0.08 | [14] -0.04 | [15] 0.018 | [16] -0.065 | [17] 0.04 | [18] 0.006 | [19] -0.011 | [20] -0.057

VPS8 (UniProt Q8N3P4)
inactive: [1] -0.087 | [3] 0.079 | [4] -0.015 | [5] -0.068 | [6] -0.038 | [7] 0.001 | [8] 0.118 | [9] -0.023 | [11] -0.009 | [12] -0.096 | [13] -0.038 | [14] 0.09 | [15] 0.002 | [16] -0.171 | [17] 0.023 | [18] -0.015 | [19] 0.093 | [20] -0.078
active: [2] -0.647 | [10] -0.332

TXNRD1 (UniProt Q16881)
Chain of UniProt Q16881 (Q16881 whole entry, looked up): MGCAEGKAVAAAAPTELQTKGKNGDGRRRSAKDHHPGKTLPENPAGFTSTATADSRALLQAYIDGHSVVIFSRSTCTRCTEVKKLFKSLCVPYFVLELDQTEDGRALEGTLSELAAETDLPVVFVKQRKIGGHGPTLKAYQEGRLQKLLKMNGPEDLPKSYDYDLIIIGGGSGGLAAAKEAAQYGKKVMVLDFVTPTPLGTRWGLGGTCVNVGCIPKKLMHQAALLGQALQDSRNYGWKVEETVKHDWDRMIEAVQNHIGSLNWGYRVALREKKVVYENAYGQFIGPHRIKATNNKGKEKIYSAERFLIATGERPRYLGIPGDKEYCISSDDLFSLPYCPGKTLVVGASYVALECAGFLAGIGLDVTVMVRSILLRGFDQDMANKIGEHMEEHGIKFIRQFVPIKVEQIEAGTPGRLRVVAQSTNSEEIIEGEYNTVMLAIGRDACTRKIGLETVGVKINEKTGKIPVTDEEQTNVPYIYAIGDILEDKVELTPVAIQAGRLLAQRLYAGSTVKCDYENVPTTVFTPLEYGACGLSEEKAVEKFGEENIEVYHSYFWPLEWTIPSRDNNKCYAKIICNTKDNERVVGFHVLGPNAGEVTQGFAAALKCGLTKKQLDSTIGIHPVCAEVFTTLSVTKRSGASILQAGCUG
inactive: [1] 0.004 | [2] 0.05 | [3] 0.006 | [4] 0.054 | [5] -0.032 | [6] -0.049 | [7] -0.003 | [8] 0.067 | [9] -0.096 | [10] -0.006 | [11] -0.012 | [12] 0.058 | [13] -0.05 | [14] -0.001 | [15] 0.022 | [16] -0.015 | [17] -0.113 | [18] 0.032 | [19] -0.033 | [20] -0.001

TRIM4 (UniProt Q9C037)
active: [15] 0.439
inactive: [1] 0.01 | [2] -0.042 | [3] 0.178 | [4] 0.111 | [5] 0.063 | [6] -0.069 | [7] 0.03 | [8] 0.021 | [10] 0.294 | [12] 0.024 | [13] -0.029 | [14] 0.097 | [16] -0.029 | [17] 0.031 | [19] 0.04 | [20] -0.108

TOM1L1 (UniProt O75674)
Chain of UniProt O75674 (O75674 whole entry, looked up): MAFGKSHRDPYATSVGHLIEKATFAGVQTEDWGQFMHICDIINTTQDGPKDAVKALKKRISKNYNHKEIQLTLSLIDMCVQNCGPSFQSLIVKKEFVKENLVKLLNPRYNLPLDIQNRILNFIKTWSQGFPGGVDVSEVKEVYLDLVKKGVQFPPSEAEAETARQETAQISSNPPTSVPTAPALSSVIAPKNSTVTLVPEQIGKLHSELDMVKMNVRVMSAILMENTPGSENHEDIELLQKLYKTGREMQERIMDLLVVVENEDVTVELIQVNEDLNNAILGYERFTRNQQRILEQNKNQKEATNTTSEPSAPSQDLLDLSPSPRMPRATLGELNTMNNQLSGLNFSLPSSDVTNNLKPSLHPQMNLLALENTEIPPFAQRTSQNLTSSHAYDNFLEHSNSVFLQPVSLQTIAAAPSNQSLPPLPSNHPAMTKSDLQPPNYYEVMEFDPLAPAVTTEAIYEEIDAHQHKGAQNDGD
inactive: [1] 0.072 | [2] -0.052 | [3] 0.027 | [4] 0.013 | [5] -0.023 | [6] -0.004 | [7] 0.043 | [8] 0.062 | [9] -0.053 | [11] -0.003 | [12] 0.019 | [13] -0.046 | [14] -0.066 | [15] -0.043 | [16] -0.042 | [17] -0.02 | [18] -0.026 | [19] -0.042 | [20] -0.041
active: [10] 0.385

TMEM179B (UniProt Q7Z7N9)
Chain of UniProt Q7Z7N9 (Q7Z7N9 whole entry, looked up): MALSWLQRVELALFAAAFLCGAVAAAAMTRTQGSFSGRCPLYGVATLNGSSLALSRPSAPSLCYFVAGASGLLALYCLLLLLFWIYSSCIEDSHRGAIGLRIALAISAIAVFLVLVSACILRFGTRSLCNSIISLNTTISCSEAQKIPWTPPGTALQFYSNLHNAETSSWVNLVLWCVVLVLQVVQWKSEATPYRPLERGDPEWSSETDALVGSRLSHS
active: [4] -0.44
inactive: [1] 0.05 | [2] 0.052 | [3] 0.029 | [5] 0.026 | [6] 0.039 | [8] -0.027 | [10] -0.128 | [12] 0.151 | [13] 0.097 | [14] 0.036 | [15] 0.044 | [17] 0.026 | [19] -0.015

WDR46, A0A0G2JJL1
inactive: [1] 0.388 | [2] 0.37 | [3] -0.068 | [4] -0.451 | [5] -0.108 | [7] -0.183 | [8] -0.177 | [9] 0.215 | [11] 0.065 | [12] 0.052 | [14] -0.095 | [15] 0.007 | [16] 0.408 | [17] 0.293 | [18] 0.119 | [19] 0.044 | [20] -0.138

TPR (UniProt P12270)
active: [10] 0.297
inactive: [1] 0.095 | [2] -0.034 | [3] -0.018 | [4] 0 | [5] 0.055 | [6] 0.067 | [7] -0.03 | [8] -0.02 | [9] -0.005 | [11] 0.152 | [12] -0.147 | [13] -0.012 | [14] -0.035 | [15] 0.239 | [16] 0.005 | [17] -0.043 | [18] -0.112 | [19] -0.047 | [20] 0.023

TMEM128 (UniProt Q5BJH2)
Chain of UniProt Q5BJH2 (Q5BJH2 whole entry, looked up): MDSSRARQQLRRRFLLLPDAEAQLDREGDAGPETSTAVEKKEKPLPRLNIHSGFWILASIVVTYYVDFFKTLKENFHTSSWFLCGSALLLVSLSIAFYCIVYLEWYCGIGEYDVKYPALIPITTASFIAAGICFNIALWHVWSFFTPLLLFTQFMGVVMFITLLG
inactive: [1] -0.076 | [2] -0.005 | [3] 0.015 | [4] 0.003 | [5] 0.006 | [7] 0.149 | [8] 0.032 | [9] -0.033 | [11] 0.083 | [12] 0.01 | [13] -0.082 | [14] -0.011 | [15] -0.023 | [16] -0.045 | [17] 0.019 | [18] -0.062 | [19] -0.006 | [20] -0.006

VPS28 (UniProt Q9UK41)
Chain of UniProt Q9UK41 (Q9UK41 whole entry, looked up): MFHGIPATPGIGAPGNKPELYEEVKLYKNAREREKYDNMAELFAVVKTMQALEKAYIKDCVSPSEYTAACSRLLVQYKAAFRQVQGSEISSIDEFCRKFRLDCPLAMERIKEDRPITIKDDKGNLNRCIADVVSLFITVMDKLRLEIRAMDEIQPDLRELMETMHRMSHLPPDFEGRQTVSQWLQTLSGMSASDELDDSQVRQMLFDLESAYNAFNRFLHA
inactive: [1] -0.057 | [3] 0.032 | [4] 0.09 | [5] 0.001 | [6] -0.048 | [7] 0.011 | [8] 0.102 | [9] -0.038 | [10] -0.139 | [11] -0.101 | [12] -0.078 | [13] -0.135 | [14] 0.072 | [15] 0.043 | [16] -0.172 | [17] -0.044 | [18] -0.046 | [19] 0.082 | [20] -0.033
active: [2] -0.3

TMEM104 (UniProt Q8NE00)
Chain of UniProt Q8NE00 (Q8NE00 whole entry, looked up): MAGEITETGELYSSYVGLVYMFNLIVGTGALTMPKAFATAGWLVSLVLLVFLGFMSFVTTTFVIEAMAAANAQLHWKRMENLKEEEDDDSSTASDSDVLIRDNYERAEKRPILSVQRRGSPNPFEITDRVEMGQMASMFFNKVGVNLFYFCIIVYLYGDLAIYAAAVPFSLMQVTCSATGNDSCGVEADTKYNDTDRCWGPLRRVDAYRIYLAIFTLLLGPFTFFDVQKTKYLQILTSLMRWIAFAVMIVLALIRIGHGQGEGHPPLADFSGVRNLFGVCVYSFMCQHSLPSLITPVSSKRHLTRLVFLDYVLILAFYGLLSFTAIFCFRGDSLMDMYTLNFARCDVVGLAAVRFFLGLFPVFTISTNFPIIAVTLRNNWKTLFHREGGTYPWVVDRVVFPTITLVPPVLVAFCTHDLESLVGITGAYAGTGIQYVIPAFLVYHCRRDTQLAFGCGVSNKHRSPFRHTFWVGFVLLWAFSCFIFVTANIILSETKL
inactive: [1] -0.019 | [2] 0.043 | [3] -0.033 | [4] -0.19 | [5] -0.027 | [6] 0.204 | [9] 0.12 | [10] 0.018 | [11] -0.024 | [13] -0.013 | [15] -0.007 | [17] 0.06 | [18] -0.122 | [19] 0.056

From the supplement of paper PMC10849652
